# Results reported in PubChem BioAssay AID1159580 (chemical genetic matrix, 2015).
# The whole screen tested about 5,500 compounds, of which about 2,000 (36%) were called active. About 18% were inconclusive and are not listed. Some of the results follow. Unmarked numbers belong to inactive results. No stated cut-off is given here; in the data, active means normalized growth mostly below about 0.91 (no sharp cut-off); inconclusive means no clear call, values can overlap the other calls; inactive means mostly above about 0.92.
# Assay: chemical genetic growth profiling, strain panel (AID 1159580);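 further: tested at 20 µM; growth read once vehicle control cultures reached saturation at 30 °C; 1 = growth at the plate median or of vehicle wells; lower values mean less growth of the strain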
# Conditions: growth OD
# [1] = S. cerevisiae deletion strains, locus YAL013W, strain DEP1, active compounds read low
# [2] = S. cerevisiae deletion strains, locus YBR229C, strain ROT2, active compounds read low
# [3] = S. cerevisiae deletion strains, locus YDL101C, strain DUN1, active compounds read low
# [4] = S. cerevisiae deletion strains, locus YDL134C, strain PPH21, active compounds read low
# [5] = S. cerevisiae deletion strains, locus YDR150W, strain NUM1, active compounds read low
# [6] = S. cerevisiae deletion strains, locus YEL061C, strain CIN8, active compounds read low
# [7] = S. cerevisiae deletion strains, locus YGR078C, strain PAC10, active compounds read low
# [8] = S. cerevisiae deletion strains, locus YHR030C, strain SLT2, active compounds read low
# [9] = S. cerevisiae deletion strains, locus YHR087W, strain rtc3, active compounds read low
# [10] = S. cerevisiae deletion strains, locus YJR043C, strain POL32, active compounds read low
# [11] = S. cerevisiae deletion strains, locus YJR075W, strain HOC1, active compounds read low
# [12] = S. cerevisiae deletion strains, locus YKL190W, strain CNB1, active compounds read low
# [13] = S. cerevisiae deletion strains, locus YLR039C, strain RIC1, active compounds read low
# [14] = S. cerevisiae deletion strains, locus YLR058C, strain SHM2 (second series), active compounds read low
# [15] = S. cerevisiae deletion strains, locus YLR085C, strain ARP6, active compounds read low
# [16] = S. cerevisiae deletion strains, locus YLR262C, strain YPT6, active compounds read low
# [17] = S. cerevisiae deletion strains, locus YML094W, strain GIM5, active compounds read low
# [18] = S. cerevisiae deletion strains, locus YMR219W, strain ESC1, active compounds read low
# [19] = S. cerevisiae deletion strains, locus YMR263W, strain SAP30, active compounds read low
# [20] = S. cerevisiae deletion strains, locus YNL153C, strain GIM3, active compounds read low
# [21] = S. cerevisiae deletion strains, locus YNL298W, strain CLA4 (second series), active compounds read low
# [22] = S. cerevisiae deletion strains, locus YNL322C, strain KRE1, active compounds read low
# [23] = S. cerevisiae deletion strains, locus YNR030W, strain Alg12, active compounds read low
# [24] = S. cerevisiae deletion strains, locus YOL006C, strain TOP1, active compounds read low
# [25] = S. cerevisiae deletion strains, locus YPL055C, strain LGE1, active compounds read low
# [26] = S. cerevisiae deletion strains, locus YPL241C, strain CIN2, active compounds read low
# [27] = S. cerevisiae deletion strains, locus YPR135W, strain CTF4, active compounds read low
structure (smiles),measurement,setting,value
O=C(Nc1ccccc1F)C(Cl)Cl,normalized growth,[1],0.999
same,normalized growth,[2],0.989
same,normalized growth,"S. cerevisiae deletion strains, locus YCL061C, strain MRC1, active compounds read low",1
same,normalized growth,[3],0.994
same,normalized growth,[4],0.967
same,normalized growth,[5],1.01
same,normalized growth,[6],1.01
same,normalized growth,[7],0.975
same,normalized growth,[8],1.07
same,normalized growth,[9],0.981
same,normalized growth,[10],0.997
same,normalized growth,[11],0.971
same,normalized growth,[12],0.981
same,normalized growth,[13],1.16
same,normalized growth,[14],0.987
same,normalized growth,[15],0.991
same,normalized growth,[16],1.14
same,normalized growth,[17],0.992
same,normalized growth,[18],0.991
same,normalized growth,[19],0.995
same,normalized growth,[20],1.02
same,normalized growth,[21],0.984
same,normalized growth,[22],0.987
same,normalized growth,[23],0.976
same,normalized growth,[24],1.02
same,normalized growth,[25],0.962
same,normalized growth,[26],0.977
same,normalized growth,[27],0.99
Nc1ccccc1SCC(=O)Nc1c(F)cccc1F,normalized growth,[1],0.982
same,normalized growth,[2],0.998
same,normalized growth,[3],0.979
same,normalized growth,[4],1.04
same,normalized growth,[5],0.977
same,normalized growth,[6],1.03
same,normalized growth,[7],1
same,normalized growth,[8],0.938
same,normalized growth,[9],1.05
same,normalized growth,"S. cerevisiae deletion strains, locus YJL187C, strain SWE1, active compounds read low",1.03
same,normalized growth,[10],0.975
same,normalized growth,[11],1.01
same,normalized growth,[12],1.01
same,normalized growth,[13],0.672 (active)
same,normalized growth,[14],1.02
same,normalized growth,[15],0.985
same,normalized growth,[16],0.595 (active)
same,normalized growth,[17],0.955
same,normalized growth,[18],0.998
same,normalized growth,[19],1.01
same,normalized growth,[20],1.01
same,normalized growth,[21],1.03
same,normalized growth,[22],1
same,normalized growth,[23],1
same,normalized growth,[24],0.903
same,normalized growth,[25],0.994
same,normalized growth,[26],0.977
same,normalized growth,[27],1.02
same,normalized growth,"S. cerevisiae strains, strain wild type, active compounds read low",1.01
